This note sets out measurements from PubChem BioAssay (Tox21).

Experiment [1] is described as follows: qHTS assay to identify small molecule antagonists of the thyroid receptor (TR) signaling pathway - cell viability counter screen (AID 743064). Further: nearly all actives have a fitted effect of over 50% in size. Further: potency means the concentration at half of the fitted maximal effect. Put shortly: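 Plate GH3.TRE-Luc cells; incubate 4 h at 37 °C; add compound, then T3 to 1 nM final; incubate 23.5 h; add CellTiter-Fluor; incubate 30 min at 37 °C, 5% CO2; read fluorescence.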
Experiment [2] can be described thus: qHTS assay to identify small molecule antagonists of the thyroid receptor (TR) signaling pathway (AID 743065). Further: nearly all actives have a fitted effect of over 55% in size. Further: potency means the concentration at half of the fitted maximal effect. On activity, negative = inhibition: series mostly up to about 70 µM. The method, boiled down:
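GH3.TRE-Luc rat pituitary cells (two TREs driving luciferase) were dosed with compound, then stimulated with 1 nM T3 (final) for 23.5 h at 37 C. ONE-Glo luminescence was the read-out, with CellTiter-Fluor fluorescence as the cytotoxicity counter-screen.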
In general terms: qHTS replaces the single test concentration by a dilution series.

In experiment [3] the test system is thyroid hormone receptor (rat, GH3 cells). The experiment in a line: qHTS assay to identify small molecule agonists of the thyroid receptor (TR) signaling pathway (AID 743066; calls by dose curve).
Experiment [4] can be described thus: qHTS assay to identify small molecule antagonists of the estrogen receptor alpha (ER-alpha) signaling pathway - cell viability counter screen (AID 743074; calls by dose curve;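 further: HEK293 cells carrying ER-alpha-UAS-bla reporter stimulated with 17beta-estradiol; nearly all actives have a fitted effect of over 45% in size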).
The nature of experiment [5]: qHTS assay to identify small molecule antagonists of the estrogen receptor alpha (ER-alpha) signaling pathway using the BG1 cell line - cell viability counter screen (AID 743081).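 Further: compound given together with 17beta-estradiol as the ER stimulus; nearly all actives have a fitted effect of over 45% in size.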 Further: potency means the concentration at half of the fitted maximal effect. On activity change, negative = cytotoxicity: series mostly up to about 70 µM.
Experiment [6] has as its target Aromatase (Homo sapiens) (UniProt P11511). The experiment in a line: qHTS assay to identify aromatase inhibitors (AID 743083). Further: series mostly up to about 70 µM; nearly all actives have a fitted effect of over 55% in size.
A short description of experiment [7]: qHTS assay to identify aromatase inhibitors - cell viability counter screen (AID 743084).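 Further: cells stimulated with testosterone during compound exposure; nearly all actives have a fitted effect of over 55% in size.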 Further: potency means the concentration at half of the fitted maximal effect.
Experiment [8] concerns the target Aryl hydrocarbon receptor (Homo sapiens) (UniProt P35869). The experiment in a line: qHTS assay to identify small molecule that activate the aryl hydrocarbon receptor (AhR) signaling pathway (AID 743085).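 Further: HG2L7.5c1 human HepG2 liver cells with stably integrated DRE-driven firefly reporter; series mostly up to about 70 µM; nearly all actives have a fitted effect of over 15% in size.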 The method, boiled down:
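Steps: seed HepG2-AhR-luc cells; allow 5 h at 37C; pin-transfer test compound or vehicle; incubate 24 h at 37C; add viability dye (30 min, 37C) and read fluorescence; add luciferase substrate (30 min, RT) and read luminescence.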

A short description of experiment [9]: qHTS assay to identify small molecule that activate the aryl hydrocarbon receptor (AhR) signaling pathway - cell viability counter screen (AID 743086). Further: nearly all actives have a fitted effect of over 45% in size. Further: potency means the concentration at half of the fitted maximal effect.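 On viability change, negative = cytotoxic: HepG2 liver cells carrying the AhR DRE luciferase reporter; series mostly up to about 70 µM.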 The method, boiled down: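 HepG2-AhR-luc (HG2L7.5c1) cells, 4000/well, treated 24 h at 37 C with compound; viability measured as CellTiter-Fluor fluorescence after 30 min in the same wells as the luciferase read.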

Experiment [10] addresses Peroxisome proliferator-activated receptor gamma (Homo sapiens) (UniProt P37231). As to the kind of experiment: qHTS assay to identify small molecule agonists of the peroxisome proliferator-activated receptor gamma (PPARg) signaling pathway (AID 743094; active means well fitted activation curve with a large enough effect in the signal ratio in the repeat runs, not every such curve was filed as active; the % refers to the signal ratio). Put shortly:
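HEK293H PPARg-bla cells, 5 h settle at 37C/5% CO2; compound (DMSO) 17 h, 37C; B/G FRET substrate 1 h RT; fluorescence intensity read-out. qHTS format.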

Experiment [11] in a line: qHTS assay for small molecule agonists of the antioxidant response element (ARE) signaling pathway (AID 743202; active means well fitted activation curve with a large enough effect in the signal ratio in the repeat runs, not every such curve was filed as active; the % refers to the signal ratio). Put shortly:
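HepG2 ARE-bla reporter line, 2,000 cells/well; 5 h preincubation 37 C/5% CO2; compound (DMSO) 16 h 37 C; B/G FRET substrate 2 h RT; fluorescence intensity.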

The nature of experiment [12]: qHTS assay for small molecule agonists of the antioxidant response element (ARE) signaling pathway - cell viability counter screen (AID 743203; calls by dose curve; further: nearly all actives have a fitted effect of over 55% in size; further: potency means the concentration at half of the fitted maximal effect). The method, boiled down:
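Luminescence read-out (CellTiter-Glo, 30 min at room temperature) measured cell viability in the same wells as the ARE beta-lactamase reporter. HepG2 ARE-bla cells were treated with compounds for 16 hrs at 37C/5% CO2.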

Experiment [13] in a line: qHTS assay for small molecule activators of the heat shock response signaling pathway - cell viability counter screen (AID 743209). Further: nearly all actives have a fitted effect of over 50% in size. The method, boiled down: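 HSE-bla HeLa; 1500 cells/well; overnight 37 C, 5% CO2; compound 5 h 37 C; LiveBLAzer B/G substrate 2.5 h RT; CellTiter-Glo 30 min RT; luminescence.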
Experiment [14] is described as follows: qHTS assay for small molecule activators of the heat shock response signaling pathway (AID 743210; active means well fitted activation curve with a large enough effect in the signal ratio in the repeat runs, with a control signal flat, not every such curve was filed as active; the % refers to the signal ratio;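 further: HeLa cells with beta-lactamase reporter driven by heat shock elements; series mostly up to about 63 µM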). Put shortly:
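Beta-lactamase reporter read-out: FRET substrate fluorescence after 2.5 h at RT, following 5 h compound treatment at 37 C of HeLa cells carrying HSE-driven bla reporter; quantitative HTS format.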

For experiment [15], the target named is Peroxisome proliferator-activated receptor gamma (Homo sapiens) (UniProt P37231). The experiment in a line: qHTS assay to identify small molecule antagonists of the peroxisome proliferator-activated receptor gamma (PPARg) signaling pathway (AID 743191; calls by dose curve; further: series mostly up to about 63 µM; nearly all actives have a fitted effect of over 30% in size). The method, boiled down:
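GeneBLAzer PPARg UAS-bla HEK293H cells, 5 h post-plating, exposed to compounds 17 h at 37C. LiveBLAzer B/G FRET substrate added for 1 h at room temperature; beta-lactamase reporter read by fluorescence intensity.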

The nature of experiment [16]: qHTS assay to identify small molecule antagonists of the peroxisome proliferator-activated receptor gamma (PPARg) signaling pathway - cell viability counter screen (AID 743194). Further: nearly all actives have a fitted effect of over 55% in size. Put shortly: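 Cytotoxicity counter screen in PPARg-bla HEK293H cells, same wells as reporter assay. Compounds plus 50 nM rosiglitazone (final) for 17 h at 37 C, then viability read by CellTiter-Glo luminescence.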

The target of experiment [17] is Estrogen receptor (Homo sapiens) (UniProt P03372). As to the kind of experiment: qHTS assay to identify small molecule antagonists of the estrogen receptor alpha (ER-alpha) signaling pathway (AID 743069; active means well fitted curve in the direction sought with a large enough effect in the signal ratio in the repeat runs, not every such curve was filed as active; the % refers to the signal ratio). The method, boiled down:
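Beta-lactamase FRET fluorescence is read after 2 hr at room temperature with LiveBLAzer B/G substrate. Before that, ER-alpha-bla HEK293 cells sit 4 hr after plating, then receive compound plus 17beta-estradiol and incubate 18 hr at 37C.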

The target is the same in experiment [18]. The experiment in a line: qHTS assay to identify small molecule agonists of the estrogen receptor alpha (ER-alpha) signaling pathway (AID 743075; calls by dose curve;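 further: HEK293 GripTite cells with ER-alpha and UAS-driven beta-lactamase reporter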).

Several values for one entry are separate records, joined by “and”; a condition that tells them apart may be missing. Identical values can stand only once. Inconclusive results are not listed. Unmarked numbers belong to inactive results. Activity calls are given as the source filed them. Unless noted, the call rests on the fitted dose curve; in most records, active means well fitted curve in the direction sought with a large enough effect in the repeat runs; inconclusive means weak or mixed curves; inactive means no such curve, though single readings can be large; an effect the other way counts as inactive or inconclusive.
On the % scale 0 is the no-effect control and ±100 the full control effect.

Chain of Aryl hydrocarbon receptor (Homo sapiens) (P35869 whole entry, looked up): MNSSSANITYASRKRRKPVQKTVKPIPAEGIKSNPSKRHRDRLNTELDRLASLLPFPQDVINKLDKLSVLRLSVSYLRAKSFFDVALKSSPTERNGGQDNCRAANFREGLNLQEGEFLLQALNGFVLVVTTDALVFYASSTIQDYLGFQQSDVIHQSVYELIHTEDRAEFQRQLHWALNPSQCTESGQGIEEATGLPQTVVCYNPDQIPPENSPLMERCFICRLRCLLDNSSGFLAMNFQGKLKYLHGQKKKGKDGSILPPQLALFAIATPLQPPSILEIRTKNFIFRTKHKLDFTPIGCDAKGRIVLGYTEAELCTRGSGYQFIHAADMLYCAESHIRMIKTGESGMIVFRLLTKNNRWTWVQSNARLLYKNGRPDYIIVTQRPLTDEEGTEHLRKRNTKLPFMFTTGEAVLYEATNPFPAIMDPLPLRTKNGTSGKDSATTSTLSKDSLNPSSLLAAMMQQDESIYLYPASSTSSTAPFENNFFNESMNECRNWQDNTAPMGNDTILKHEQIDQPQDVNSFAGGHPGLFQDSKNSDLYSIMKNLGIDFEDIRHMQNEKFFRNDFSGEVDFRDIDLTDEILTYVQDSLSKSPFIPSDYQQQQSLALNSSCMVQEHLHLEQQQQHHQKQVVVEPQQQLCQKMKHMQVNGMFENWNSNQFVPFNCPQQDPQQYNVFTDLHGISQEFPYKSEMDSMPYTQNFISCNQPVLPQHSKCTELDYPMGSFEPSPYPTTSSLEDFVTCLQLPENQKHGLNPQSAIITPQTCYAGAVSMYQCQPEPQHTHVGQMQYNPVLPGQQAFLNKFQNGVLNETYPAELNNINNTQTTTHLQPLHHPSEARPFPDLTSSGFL
Chain of Peroxisome proliferator-activated receptor gamma (Homo sapiens) (P37231 whole entry, looked up): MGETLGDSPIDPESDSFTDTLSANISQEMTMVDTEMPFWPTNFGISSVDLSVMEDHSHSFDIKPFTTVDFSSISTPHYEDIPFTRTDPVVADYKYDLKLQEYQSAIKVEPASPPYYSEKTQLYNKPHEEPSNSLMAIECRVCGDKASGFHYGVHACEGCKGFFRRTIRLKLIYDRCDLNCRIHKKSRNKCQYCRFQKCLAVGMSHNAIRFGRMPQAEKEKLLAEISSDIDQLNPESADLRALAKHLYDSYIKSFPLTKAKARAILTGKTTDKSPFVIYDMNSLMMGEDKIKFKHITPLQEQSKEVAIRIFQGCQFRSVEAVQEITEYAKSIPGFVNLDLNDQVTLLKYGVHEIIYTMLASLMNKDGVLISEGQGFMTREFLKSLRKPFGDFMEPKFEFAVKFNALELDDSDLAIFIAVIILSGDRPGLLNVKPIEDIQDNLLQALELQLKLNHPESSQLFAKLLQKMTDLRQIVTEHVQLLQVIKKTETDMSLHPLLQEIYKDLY
Chain of Aromatase (Homo sapiens) (P11511 whole entry, looked up): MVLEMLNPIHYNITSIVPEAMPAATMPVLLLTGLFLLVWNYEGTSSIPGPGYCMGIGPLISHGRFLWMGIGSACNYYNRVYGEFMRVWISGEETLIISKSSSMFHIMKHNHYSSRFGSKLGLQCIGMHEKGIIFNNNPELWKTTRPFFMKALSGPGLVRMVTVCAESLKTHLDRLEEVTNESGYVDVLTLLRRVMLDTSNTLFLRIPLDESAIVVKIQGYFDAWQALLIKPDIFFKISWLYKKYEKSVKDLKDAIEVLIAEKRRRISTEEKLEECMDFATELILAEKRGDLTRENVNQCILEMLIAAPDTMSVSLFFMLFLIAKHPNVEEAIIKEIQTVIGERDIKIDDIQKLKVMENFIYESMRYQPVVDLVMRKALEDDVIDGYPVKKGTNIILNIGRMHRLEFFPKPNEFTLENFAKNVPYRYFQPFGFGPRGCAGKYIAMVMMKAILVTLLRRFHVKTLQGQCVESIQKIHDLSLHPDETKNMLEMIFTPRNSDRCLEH
Chain of Estrogen receptor (Homo sapiens) (P03372 whole entry, looked up): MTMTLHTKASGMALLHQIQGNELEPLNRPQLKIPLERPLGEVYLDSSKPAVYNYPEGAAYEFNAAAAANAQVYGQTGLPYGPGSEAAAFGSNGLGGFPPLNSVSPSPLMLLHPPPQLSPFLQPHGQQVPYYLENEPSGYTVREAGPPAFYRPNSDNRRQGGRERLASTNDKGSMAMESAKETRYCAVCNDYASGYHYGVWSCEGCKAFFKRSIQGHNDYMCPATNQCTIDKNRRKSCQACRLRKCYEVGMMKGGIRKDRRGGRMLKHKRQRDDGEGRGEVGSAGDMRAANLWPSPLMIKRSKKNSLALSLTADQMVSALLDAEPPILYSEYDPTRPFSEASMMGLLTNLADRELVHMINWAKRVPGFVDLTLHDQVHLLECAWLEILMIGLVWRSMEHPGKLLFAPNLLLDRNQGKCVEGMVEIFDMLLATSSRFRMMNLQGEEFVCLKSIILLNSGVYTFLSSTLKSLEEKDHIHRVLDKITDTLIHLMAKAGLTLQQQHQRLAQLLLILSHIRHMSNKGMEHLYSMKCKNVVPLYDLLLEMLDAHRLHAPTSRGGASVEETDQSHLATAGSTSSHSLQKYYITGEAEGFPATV

With `NS(=O)(=O)c1ccccc1Cl`, the Potency entry in [1], in [2], in [5], in experiment [6], in experiment [7] and in [8] was “inactive” in each case. The Potency result in experiment [9], in experiment [11] and in [12] was “inactive” in each case. Also, the compound was called inactive in experiment [3], in experiment [4], in [10], in experiment [13] and in experiment [14].

Regarding `COC(=O)CC(C)=O`, the Potency result in experiment [1], in [2], in [5], in [6], in experiment [7] and in [8] was “inactive” each time. Also, the Potency result in [9], in [15] and in experiment [11] was “inactive” in each case. In addition, the call in experiment [3], in experiment [4], in experiment [16], in experiment [13] and in experiment [14] was inactive.

For `O=C(O)CN(CCOCCOCCN(CC(=O)O)CC(=O)O)CC(=O)O`, the Potency entry in [1], in [2], in [5], in [6], in experiment [7] and in [8] was “inactive” throughout. For the same compound, in [9], the Potency result is “inactive”. Besides, the outcome in experiment [3], in [4] and in experiment [10] was inactive. Besides, the ratio activity, negative = inhibition in [15] is -4.72% [at 0.55 µM]. The values for the activity change, negative = cytotoxicity in experiment [16] and in experiment [13] were 11.4% [at 0.55 µM] and -15.4% [at 0.55 µM], respectively. Besides, the activation in experiment [11] is 8.1% [at 0.756 µM]; in experiment [14], 0.198% [at 0.55 µM]. The viability change, negative = cytotoxic in experiment [12] is 1.75% [at 0.756 µM].

With `N=C(N)c1ccccc1`, the Potency result in experiment [1], in [2], in [5], in [6], in [7] and in experiment [8] was “inactive” throughout. The Potency result in experiment [9], in experiment [15], in experiment [11] and in [12] was “inactive” throughout. The outcome in experiment [3], in experiment [4], in experiment [10], in experiment [16], in experiment [13] and in experiment [14] was inactive.

With `CN(C)CCCN1c2ccccc2CCc2ccc(Cl)cc21`, the Potency was 10.6 µM (active) and 10.9 µM (active) in [1]; 13.3 µM (active) and 17.2 µM (active) in experiment [2]; 54.5 µM (active) in experiment [5]; 48.6 µM (active) in experiment [7]; 27.3 µM (active) in [9]; 43.3 µM (active) in experiment [12]. The outcome in experiment [3], in [4], in experiment [13] and in experiment [14] was inactive. In addition, the Potency entry in experiment [6], in experiment [8] and in experiment [11] was “inactive” in each case.

On to `CCOc1ccc(C(=O)OCCN(CC)CC)cc1`, for which the Potency result in experiment [1], in experiment [2], in [5], in experiment [6], in [7] and in [8] was “inactive” in each case. For the same compound, the Potency entry in [9], in experiment [15], in experiment [11] and in experiment [12] was “inactive” throughout. The compound was called inactive in [3], in experiment [4], in experiment [16], in experiment [13] and in experiment [14].

For `NC(=O)c1ccc(N)cc1`, the Potency entry in [1], in [2], in experiment [18], in [5], in experiment [6] and in [7] was “inactive” throughout. Besides, the Potency result in [9], in [15] and in experiment [11] was “inactive” each time. Also, the result in experiment [3], in experiment [17], in experiment [13] and in [14] was inactive.

For `CN1CCN(c2cc3c(cc2F)c(=O)c(C(=O)O)cn3-c2ccc(F)cc2)CC1`, the Potency result in experiment [1], in experiment [2], in experiment [5], in experiment [6], in experiment [7] and in experiment [8] was “inactive” in each case. Moreover, the Potency entry in [9], in [11] and in experiment [12] was “inactive” each time. Moreover, the result in [3], in experiment [4], in experiment [16], in experiment [13] and in experiment [14] was inactive.

Turning to `COC(C)(C)CCCC(C)CC=O` (configuration not stated), the Potency result in [1], in [2], in experiment [5], in experiment [6], in experiment [7] and in [8] was “inactive” each time. The Potency result in experiment [9], in [15], in [11] and in experiment [12] was “inactive” in each case. The compound was classed as inactive in experiment [3], in experiment [4], in experiment [10], in experiment [16], in experiment [13] and in experiment [14].

For `O=C1CCCC(=O)C1`, the Potency entry in [1], in [2], in [5], in [6], in experiment [7] and in experiment [8] was “inactive” in each case. The Potency entry in experiment [9], in [15], in [11] and in experiment [12] was “inactive” in each case. Also, the call in experiment [3], in experiment [4], in experiment [10], in [16] and in experiment [13] was inactive.

`O=C(O)CCCc1ccccc1`: the Potency entry in [1], in experiment [2], in experiment [5], in [6], in [7] and in experiment [8] was “inactive” each time. Further, the Potency entry in [9] and in experiment [15] was “inactive” in each case. Besides, the compound was classed as inactive in experiment [3], in experiment [4], in experiment [16], in experiment [13] and in experiment [14].

Turning to `CC(=O)OCC(=O)[C@@]1(O)CCC2C3CCC4=CC(=O)CC[C@]4(C)C3[C@@H](O)C[C@@]21C` (some centres not stated), the Potency entry in experiment [1], in experiment [2], in [5], in experiment [6], in experiment [7] and in experiment [8] was “inactive” each time. Further, the Potency entry in [9], in [15] and in experiment [11] was “inactive” throughout. Also, the compound was classed as inactive in experiment [3], in [4], in experiment [10], in experiment [16], in experiment [13] and in experiment [14].

In the case of `NC(=O)c1ccc([N+](=O)[O-])cc1`, the Potency result in experiment [1], in [2], in experiment [5], in experiment [6], in experiment [7] and in [8] was “inactive” throughout. The Potency result in [9], in experiment [15] and in experiment [12] was “inactive” throughout. Moreover, the compound was classed as inactive in experiment [3], in experiment [4], in experiment [16] and in experiment [13].
